{"source": "PubChem BioAssay (NCI)", "note": "Compounds without any hit were thinned out: in the full panel of roughly 83,000, 20% have a hit.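 How to read the values: 0–100, growth inhibition (40 = 60% inhibited); 0, no net growth; -100 to 0, cell death (-40 = 40% of starting cells died; -100 = all dead).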 A number with no mark means an inactive call. Activity calls are given as the source filed them. How the source made its calls: active means growth percent below 10; inactive means the rest.", "data": [{"test_system": "HL-60(TB) leukemia", "assay": "NCI-60 one-dose screen, 48 h (100 = growth as untreated, 0 = no growth, -100 = all killed)", "conditions": "10 µM unless noted", "values": [{"smiles": "O=S(=O)(c1ccccc1)n1cc2c(c1-c1ccccc1)CCc1sc(Nc3ccccc3)nc1-2", "growth": "94.1%"}, {"smiles": "CCOC(=O)CC(c1ccccc1)C(C#N)c1ccccc1", "note": "(stereo not given)", "growth": "99.3%"}, {"smiles": "Fc1cc(-c2nnc3n2NC(=Nc2ccc(Cl)cc2)CS3)c(Cl)cc1Cl", "growth": "94.1%"}, {"smiles": "CN1/C(=C\\C=C\\C2=[N+](C)c3ccccc3C2(C)C)C(C)(C)c2ccccc21", "growth": "-22.5% (active)"}, {"smiles": "C=C1C(=O)O[C@H]2[C@H]1CC/C(COC(=O)/C=C/c1c[nH]c3ccccc13)=C\\CC[C@@]1(C)O[C@@H]21", "growth": "-18.7% (active)"}, {"smiles": "O=S(=O)(OCCO)c1ccccc1", "growth": "107%"}, {"smiles": "CCCCCCCC/C=C/CCCCCCCC1=NC(C)(C)CN1C(C)C", "growth": "-65.6% (active)"}, {"smiles": "COc1ccc(/C=C2\\CCCC3=C2NC(C)=NC3c2ccc(OC)c(OC)c2)cc1OC", "note": "(stereo not given)", "growth": "-6.62% (active)"}, {"smiles": "N/C(=N\\O)c1ncc(-c2ccc(C(F)(F)F)cc2)c(NC2CCCCCC2)n1", "growth": "-58.8% [100 µM] (active)"}, {"smiles": "O=C(CSc1nc2ccc([N+](=O)[O-])cc2[nH]1)Nc1cccc(Cl)c1", "growth": "16.9%"}, {"smiles": "OCC(O)COc1ccc(Cl)cc1Cl", "note": "(stereo not given)", "growth": "103%"}, {"smiles": "CCCCCCCC(=O)SCC/C=C/[C@@H]1CC(=O)NCc2cccc(n2)CN(Cc2ccc3ccccc3c2)CC(=O)N[C@@H](C(C)C)C(=O)O1", "growth": "11%"}, {"smiles": "OCc1ccccc1F", "growth": "135%"}, {"smiles": "Cc1cc(Nc2cccc(F)c2)nc(NCc2ccccc2)n1", "growth": "24.1%"}, {"smiles": "COc1ccccc1-n1c(SCc2cc(OC)c(OC)c(OC)c2)nc2ccc(Cl)cc2c1=O", "growth": "-19.6% (active)"}, {"smiles": "O=S(=O)(O)c1ccc(N/N=C/c2ccccc2Cl)cc1", "growth": "101%"}, {"smiles": "Cn1cc(-c2nonc2-c2c[nH]c3ccccc23)c2ccccc21", "growth": "1.04% (active)"}, {"smiles": "COC(=O)/C(CCC=C(C)C)=C1\\[C@@H](OC(C)=O)C[C@@]2(C)[C@H]1CC(=O)[C@H]1[C@@]3(C)CC[C@H](NCc4ccccc4)[C@@H](C)[C@@H]3CC[C@@]12C", "growth": "84.7%"}, {"smiles": "CC(NCCC(c1ccccc1)c1ccccc1)c1ccccc1", "note": "(stereo not given)", "growth": "14.6%"}, {"smiles": "COC(=O)[C@@H]1CCCN1C(=O)[C@H]1CCCN1C(=O)[C@@H](Cc1c[nH]c2ccccc12)NC(=S)Nc1cc(C(F)(F)F)cc(C(F)(F)F)c1", "growth": "12.2%"}, {"smiles": "CC1(O)CCCCCC1", "growth": "92.7%"}, {"smiles": "O=C(c1ccc(Cl)cc1)C1C(c2ccccc2)C1[N+](=O)[O-]", "note": "(stereo not given)", "growth": "99.3%"}, {"smiles": "Fc1ccc2[nH]cc(-c3nc(-c4c[nH]c5ccncc45)cs3)c2c1", "growth": "-42.1% (active)"}, {"smiles": "CCOC(=O)c1cnn2c3ccccc3n(S(=O)(=O)c3ccc(OC)cc3)c12", "growth": "4.77% (active)"}, {"smiles": "Nc1nc(-c2cnccn2)nn1-c1nc2ccccc2s1", "growth": "100%"}, {"smiles": "CCN(CC)C12CCCCC1(C)C(C#N)(C#N)C(C#N)=C(N)O2", "note": "(stereo not given)", "growth": "72.5%"}, {"smiles": "C=C(CBr)[C@@H]1CC[C@]2(C(=O)O)CC[C@]3(C)[C@H](CC[C@@H]4[C@@]5(C)CCC(=O)C(C)(C)[C@@H]5CC[C@]43C)[C@@H]12", "growth": "71.7%"}, {"smiles": "COc1cccc(C(=O)Cn2cc(/C=C(\\C#N)S(=O)(=O)c3ccccc3)c3ccccc32)c1", "growth": "102%"}, {"smiles": "O=C(N/N=C/c1ccc(O)cc1O)c1cccc(Nc2ccnc(C(F)(F)F)c2)c1", "growth": "8.21% (active)"}, {"smiles": "COc1ccc(-c2nc(Nc3cc(C)[nH]n3)c3ccccc3n2)cc1", "growth": "41.4%"}, {"smiles": "C/C(=N/N=C(N)N)c1ccc(Cl)cc1", "growth": "171%"}, {"smiles": "N#Cc1cc(-c2cc3ccccc3o2)oc1N", "growth": "-49.3% (active)"}, {"smiles": "CC[C@@](C)(NC(=O)[C@H](C)NC(=O)CCNC(=O)C(C)(C)NC(=O)[C@H](C)NC(=O)[C@@H]1CCCN1C(=O)[C@@](C)(CC)NC(=O)[C@H](Cc1ccccc1)NC(=O)C1CCCN1C(=O)C(C)(C)NC(=O)C1CCCN1C(=O)C(C)(C)NC(C)=O)C(=O)NCCC(=O)N[C@@H](CC(C)C)C(=O)NC(C)(C)C(=O)NCCC(=O)N[C@@H](CC(C)C)C(=O)NC(C)(C)C(=O)NC(C)(C)C(=O)N[C@@H](CC(C)C)C(=O)NCCC(=O)NCO", "note": "(stereo not given in full)", "growth": "-62.3% (active)"}, {"smiles": "N#Cc1c(-c2ccc(F)cc2)nc(N/N=C/c2cccc(O)c2)nc1N1CCOCC1", "growth": "47.2%"}, {"smiles": "CCCC(=O)Oc1ccc(/C(=C(/CC)Cc2ccccc2)c2ccc(OCCN3CCCC3)cc2)cc1", "growth": "89.2%"}]}]}
